The source of these data is PubChem BioAssay (NCATS).

The source made the active and inactive calls. Calls come from the whole dose curve; as a rule, active = well fitted curve in the direction sought with a large enough effect; inactive = no such curve, though single readings can be large or run the other way.

The nature of the assay: qHTS for small molecule inhibitors of Yes1 kinase: Counter Assay (AID 686950).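 Note: no kinase present so only ADP-Glo detection of a fixed ADP amount is tested; luminescence from ADP-Glo reporting ADP in a fixed ATP and ADP mixture.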 The settings on record: series mostly up to 76.9 µM. In a few lines: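 Enzyme-free ADP-Glo interference check: compounds were preincubated 20 min in buffer, then an ATP/ADP mix (0.08 mM ATP, 0.02 mM ADP final) was added for 60 min at room temperature before two-step ADP-Glo luminescence detection.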
For the molecule `CNC(=O)c1cncc(C=Cc2c(C)cccc2C)c1`, the call was inactive.

For the molecule `CC(Oc1cc(-n2cnc3ccc(OCC4CCN(C)CC4)cc32)sc1C(N)=O)c1ccccc1Cl` (centres undefined), the result was inactive. For `O=C1NC(=O)C(c2ccccc2Cl)=C1Nc1cc(Cl)c(O)c(Cl)c1`, the outcome was inactive. For the molecule `c1cnn2ncc(-c3ccnc(NCCCN4CCOCC4)n3)c2c1`, the result was inactive. In the case of `CCCN1CCC(Oc2cc(Nc3nc(Nc4cccc(F)c4C(N)=O)c4cc[nH]c4n3)c(OC)cc2Cl)CC1`, the molecule was classed as inactive. In the case of `Nc1nccc(-c2c(-c3ccc(F)cc3)ncn2C2CCNCC2)n1`, the molecule was called inactive. `COc1cccc(-n2ncc3c(NN=Cc4ccc(C)cc4)ncnc32)c1`: the molecule was called inactive. `CCn1c(-c2nonc2N)nc2c(C#CC(C)(C)O)nc(OCC(N)c3ccccc3)cc21` (centres undefined): the molecule was called inactive. For `O=C(Nc1n[nH]c2nc(-c3ccco3)ccc12)C1CC1`, the outcome was inactive.

Regarding `NC(=O)c1sc(-n2cnc3ccc(C(F)(F)F)cc32)cc1OCc1ccccc1Br`, the result was inactive. Regarding `N#Cc1c(NC(=O)c2ccccc2F)sc2c1CCCC2`, the molecule was called inactive. For the molecule `Nc1nccc(-c2c(-c3ccc(F)cc3)nn3cc(C(F)(F)F)ccc23)n1`, the outcome was inactive.

`N#Cc1cccc(Nc2nccc(-c3cnn4ncccc34)n2)c1`: the result was inactive. As for `CCOc1ccc2c(-c3ccnc(Nc4cc(OC)cc(C(F)(F)F)c4)n3)cnn2n1`, the molecule was called inactive. With `CN(C)c1ccc2[nH]c(O)c(C=Nc3ccc(S(N)(=O)=O)cc3)c2c1`, the molecule was called inactive. As for `COc1cc2ncn(-c3cc(OCc4cccs4)c(C(N)=O)s3)c2cc1OC`, the result was inactive.

As to `c1ccc(-c2[nH]ncc2-c2ccnc(-c3ccc(OCCN4CCOCC4)cc3)c2)nc1`, the molecule was classed as inactive.

In the case of `NC(=O)c1cc(-c2ccc(F)cc2)cc(-c2ccncc2)c1N`, the outcome was inactive. With `Cc1ccc(C(=O)NC2CCC2)cc1-c1ccc(C(=O)NCC2CC2)cc1`, the molecule was classed as inactive.

As for `NC(=O)c1sc(-n2cnc3ccccc32)cc1OCc1ccccc1Br`, the call was inactive. Consider `CCN1CCC(C(=O)Nc2n[nH]c3nnc(-c4cccc(F)c4F)cc23)CC1`, for which the molecule was classed as inactive. `Cc1cccc2c(N=Nc3ccc(S(N)(=O)=O)cc3)c(O)[nH]c12`: the call was inactive. Turning to `Cc1ccc2[nH]c(O)c(N=Nc3ccc(S(N)(=O)=O)cc3)c2c1`, the outcome was inactive. The entry for `Cc1cccc(Oc2nccc(-c3c(-c4ccc(F)cc4)ncn3C3CCNCC3)n2)c1C` is “inactive”; for `Fc1ccc(-c2ncn(C3CCNCC3)c2-c2ccnc(Oc3cccc(F)c3)n2)cc1` it is “inactive”.

In the case of `COC(=O)c1ccc2c(c1)/C(=C/c1cc(Br)c(O)c(Br)c1)C(=O)N2`, the call was inactive. `CS(=O)(=O)CCNCc1nc(-c2ccc3ncnc(Nc4ccc(OCc5cccc(C(F)(F)F)c5)cc4)c3c2)cs1`: the molecule was called inactive. For `c1ccc(Cc2nc3ccc(Nc4ncnc5ccccc45)cc3[nH]2)cc1`, the call was inactive.

`CS(=O)(=O)Nc1cccc(-c2ccc3c(NC(=O)C4CC4)n[nH]c3c2)c1`: the molecule was called inactive.

As to `NS(=O)(=O)c1ccc(N=Nc2c(=O)[nH]c3ccc4[nH]cccc4c23)cc1`, the call was inactive.

As for `O=C(OC1CNC(C#Cc2cc3ncnc(Nc4ccc5c(ccn5Cc5cc(F)ccc5F)c4)c3s2)C1)N1CCOCC1` (centres undefined), the molecule was classed as inactive.

In the case of `O=C(Nc1ccc(Oc2ccc3nc(NC(=O)c4ccccc4)[nH]c3c2)cc1)Nc1cc(C(F)(F)F)ccc1F`, the outcome was inactive. `Nc1nc(-c2cccc(Cl)c2)c(-c2ccc3ncccc3n2)s1`: the call was inactive. As for `COc1ccc(-c2ccc3c(NC(=O)C4CC4)n[nH]c3n2)cc1`, the outcome was inactive. With `CN(C)CCOc1ccc(-c2cc(-c3ccc4c(c3)CCC4=NO)c(-c3ccncc3)o2)cc1`, the molecule was called inactive. As to `CCn1c(-c2nonc2N)nc2c(C#CC(C)(C)O)ncc(OCC3CCNCC3)c21`, the molecule was classed as inactive. For `CNC(=O)c1cccc(C#Cc2cncnc2Nc2ccc(OCc3cccc(F)c3)c(Cl)c2)c1`, the result was inactive. The entry for `Fc1ccc(-c2ncn(CCCN3CCOCC3)c2-c2ccncc2)cc1` is “inactive”; for `CCn1c(-c2nonc2N)nc2cncc(C(=O)N3CCC(N)C3)c21` (centres undefined) it is “inactive”.
